Measurements: PubChem BioAssay (NCATS)
Results filed as inconclusive are left out. Calls of active or inactive are those of the source. The call rests on the fitted dose curve; in most records, active means well fitted curve in the direction sought with a large enough effect; inconclusive means small, poorly fitted or top-dose-only effect, or another doubt; inactive means no such curve, though single readings can be large; an effect the other way counts as inactive or inconclusive.

What was measured:
[1] = qHTS of pediatric cancer cell lines to identify multiple opportunities for drug repurposing: Confirmatory screen for MG 63 (6-TG R) cells (AID 1347119); further: nearly all actives have a fitted effect of over 55% in size; further: potency means the concentration at half of the fitted maximal effect
Outline: (§1)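 Cells (500-1,000/well) rested 5 h, then received compounds for 48 h; metabolically active cells were measured by CellTiter-Glo luminescence. Final concentrations spanned up to 46 µM (MIPE, 11-point) or 0.59 nM-46 µM (NPC, 8-point) in primary screens, 11-point in follow-ups.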

[2] = qHTS of pediatric cancer cell lines to identify multiple opportunities for drug repurposing: Confirmatory screen for control Hh wild type fibroblast cells (AID 1347121); further: nearly all actives have a fitted effect of over 70% in size
Outline: as §1

[3] = qHTS of pediatric cancer cell lines to identify multiple opportunities for drug repurposing: Confirmatory screen for U-2 OS cells (AID 1347122); further: nearly all actives have a fitted effect of over 65% in size; further: potency means the concentration at half of the fitted maximal effect
Outline: as §1

[4] = qHTS of pediatric cancer cell lines to identify multiple opportunities for drug repurposing: Confirmatory screen for Rh41 cells (AID 1347123); further: nearly all actives have a fitted effect of over 60% in size; further: potency means the concentration at half of the fitted maximal effect
Outline: as §1

[5] = qHTS of pediatric cancer cell lines to identify multiple opportunities for drug repurposing: Confirmatory screen for RD cells (AID 1347124);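 further: cells exposed to compound for 48 h before viability readout; nearly all actives have a fitted effect of over 65% in size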; further: potency means the concentration at half of the fitted maximal effect
Outline: as §1

[6] = qHTS of pediatric cancer cell lines to identify multiple opportunities for drug repurposing: Confirmatory screen for OHS-50 cells (AID 1347128);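 further: compound exposure lasted 48 h at 37 degrees C; nearly all actives have a fitted effect of over 55% in size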; further: potency means the concentration at half of the fitted maximal effect
Outline: as §1

[7] = qHTS of pediatric cancer cell lines to identify multiple opportunities for drug repurposing: Confirmatory screen for SK-N-SH cells (AID 1347129);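 further: cells exposed to compound for 48 h before viability read; nearly all actives have a fitted effect of over 60% in size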; further: potency means the concentration at half of the fitted maximal effect
Outline: as §1

[8] = tested on: Zika virus NS2B-NS3 protease (unlinked); assay: Optimization of GU AMC qHTS for Zika virus inhibitors: Unlinked NS2B-NS3 protease assay (AID 1347151); further: nearly all actives have a fitted effect of over 80% in size; further: potency means the concentration at half of the fitted maximal effect
Outline: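 Percent inhibition is derived from the 15-min change in AMC fluorescence, normalized against no-inhibitor and no-enzyme controls, then fitted to a 4-parameter Hill curve. Aprotinin was the intraplate control.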

[9] = tested on: Zika virus NS2B-NS3 protease; assay: Primary screen GU AMC qHTS for Zika virus inhibitors (AID 1347154); further: nearly all actives have a fitted effect of over 70% in size
Outline: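 Fluorogenic AMC-substrate cleavage by noncovalent NS2B-NS3 protease complex (25 nM, pH 8.0 Tris buffer with Tween 20) followed for 15 minutes at room temperature (~20% conversion). Percent inhibition from ex340/em450 signal change, fitted by 4-parameter Hill equation.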

[10] = tested on: Zika virus NS2B-NS3 protease (unlinked complex); assay: Primary screen GU Rhodamine qHTS for Zika virus inhibitors: Unlinked NS2B-NS3 protease assay (AID 1347159); further: nearly all actives have a fitted effect of over 60% in size
Outline: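 Buffer 10 mM Tris-HCl pH 8.0, 0.01% Tween 20. Unlinked protease 25 nM; compound preincubation 15 min, RT, protected from light. Substrate Rhod110, 1.5 microM; ~15% conversion in 15 min.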

[11] = qHTS of pediatric cancer cell lines to identify multiple opportunities for drug repurposing: Confirmatory screen for TC32 cells (AID 1347118);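 further: cells exposed to compound for 48 h before the read; nearly all actives have a fitted effect of over 65% in size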; further: potency means the concentration at half of the fitted maximal effect
Outline: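 Luminescent CellTiter-Glo read-out of metabolically active TC32 cells after 48 h compound exposure. Primary: MIPE 11-point, 0.78 nM–46 µM; NPC 8-point, 0.59 nM–46 µM. Confirmatory: 11-point dilutions.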

[12] = qHTS of pediatric cancer cell lines to identify multiple opportunities for drug repurposing: Confirmatory screen for Rh30 cells (AID 1347126); further: nearly all actives have a fitted effect of over 55% in size; further: potency means the concentration at half of the fitted maximal effect
Outline: as §1

[13] = qHTS of pediatric cancer cell lines to identify multiple opportunities for drug repurposing: Confirmatory screen for Saos-2 cells (AID 1347127); further: nearly all actives have a fitted effect of over 60% in size; further: potency means the concentration at half of the fitted maximal effect
Outline: as §1

[14] = qHTS of pediatric cancer cell lines to identify multiple opportunities for drug repurposing: Confirmatory screen for Rh18 cells (AID 1347125); further: nearly all actives have a fitted effect of over 55% in size; further: potency means the concentration at half of the fitted maximal effect
Outline: as §1

[15] = biological target: Furin (Homo sapiens) (UniProt P09958); assay: Furin counterscreen qHTS for Zika virus inhibitors (AID 1347149); further: potency means the concentration at half of the fitted maximal effect; nearly all actives have a fitted effect of over 70% in size
Outline: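 Counterscreen measures cleavage of 2 microM BOC-RVRR-AMC, below its ~15 microM Km, by 5 nM full-length human furin at pH 7.0 after a 15-min compound preincubation. Inhibition derives from the 15-min fluorescence increase at 37C.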

[16] = ZIKV-mCherry secondary qHTS for Zika virus inhibitors (AID 1347158); further: top concentration of the series differs between compounds
Outline: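 Compounds were tested in Vero monkey kidney cells infected with recombinant mCherry-expressing Zika virus at MOI 1 for 48-72 h at 37 °C. Fixed cells were nuclear-stained and imaged, and infection rate was taken as the fraction of mCherry-positive cells.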

[17] = biological target: N-terminal Xaa-Pro-Lys N-methyltransferase 1 (Homo sapiens) (UniProt Q9BV86); assay: qHTS Assay for Inhibitors of N-terminal methyltransferase 1 (NTMT1): LOPAC validation of the NTMT1 SAHH-coupled ThioGlo3 Assay (AID 1347143);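 further: SAH from peptide methylation measured as thiol fluorescence via SAHH coupling and ThioGlo3; nearly all actives have a fitted effect of over 70% in size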
Outline: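 NTMT1 125nM + cpds (various conc.), 1 min RT; add SAM 100uM/SAHH 10uM/ThioGlo3 15uM (addition mix). SAHH-coupled thiol detection, Ex340/Em450, t0 and 30 min RT; signal normalized to background. LOPAC 1280-cpd pilot.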

Measured: Potency

Chain of N-terminal Xaa-Pro-Lys N-methyltransferase 1 (Homo sapiens) (Q9BV86 whole entry, looked up): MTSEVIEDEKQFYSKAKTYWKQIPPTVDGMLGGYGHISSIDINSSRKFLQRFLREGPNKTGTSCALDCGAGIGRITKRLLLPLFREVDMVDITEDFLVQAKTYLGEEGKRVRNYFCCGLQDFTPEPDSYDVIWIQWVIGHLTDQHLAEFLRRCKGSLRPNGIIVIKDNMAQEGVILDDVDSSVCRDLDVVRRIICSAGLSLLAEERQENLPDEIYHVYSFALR
Chain of Furin (Homo sapiens) (P09958 whole entry, looked up): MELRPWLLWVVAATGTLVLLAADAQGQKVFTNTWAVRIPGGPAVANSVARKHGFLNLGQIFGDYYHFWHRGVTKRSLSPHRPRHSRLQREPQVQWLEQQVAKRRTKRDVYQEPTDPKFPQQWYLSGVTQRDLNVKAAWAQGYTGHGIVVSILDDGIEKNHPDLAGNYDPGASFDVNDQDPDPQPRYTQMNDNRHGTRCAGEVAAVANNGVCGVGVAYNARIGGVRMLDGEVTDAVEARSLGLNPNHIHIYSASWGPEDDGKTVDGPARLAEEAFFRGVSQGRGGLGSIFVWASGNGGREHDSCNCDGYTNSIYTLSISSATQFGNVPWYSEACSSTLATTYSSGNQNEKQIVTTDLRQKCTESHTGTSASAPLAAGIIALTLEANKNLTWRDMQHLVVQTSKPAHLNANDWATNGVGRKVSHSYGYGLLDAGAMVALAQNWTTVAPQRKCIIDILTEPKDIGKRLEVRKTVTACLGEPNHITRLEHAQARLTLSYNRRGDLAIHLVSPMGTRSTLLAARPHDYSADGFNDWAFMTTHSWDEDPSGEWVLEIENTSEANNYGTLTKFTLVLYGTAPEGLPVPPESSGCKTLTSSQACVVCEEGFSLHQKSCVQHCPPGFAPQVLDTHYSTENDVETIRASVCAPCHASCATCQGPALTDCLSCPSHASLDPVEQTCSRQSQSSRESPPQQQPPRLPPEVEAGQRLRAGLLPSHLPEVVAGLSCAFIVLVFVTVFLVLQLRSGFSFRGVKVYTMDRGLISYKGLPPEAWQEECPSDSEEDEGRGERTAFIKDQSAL

c1cnc2cc3c(cc2n1)C1CNCC3C1
inactive: [1] | [2] | [3] | [4] | [5] | [6] | [7] | [8] | [9] | [10]

CC(=O)O[C@H]1C(=O)[C@@]2(C)C([C@H](OC(=O)c3ccccc3)[C@]3(O)C[C@H](OC(=O)[C@H](O)[C@@H](NC(=O)c4ccccc4)c4ccccc4)C(C)=C1C3(C)C)[C@]1(OC(C)=O)CO[C@@H]1C[C@@H]2O (stereo partly specified)
inactive: [12] | [9] | [10]
active: [11] 10.4 nM | [1] 13.1 nM | [4] 10.4 nM | [13] 23.3 nM | [6] 20.8 nM

CCN(CC)CCOc1ccc(Nc2ncc3cc(-c4c(Cl)cccc4Cl)c(=O)n(C)c3n2)cc1
active: [11] 2610 nM | [1] 261 nM | [3] 657 nM | [4] 9270 nM | [5] 2330 nM | [14] 14700 nM | [12] 7370 nM | [13] 1470 nM | [6] 1310 nM | [7] 833 nM
inactive: [8] | [9]

Cc1nc(Nc2ncc(C(=O)Nc3c(C)cccc3Cl)s2)cc(N2CCN(CCO)CC2)n1
inactive: [11] | [2] | [5] | [13] | [6] | [9] | [16] | [10]
active: [3] 3290 nM | [4] 2610 nM | [14] 208 nM | [12] 414 nM | [7] 4180 nM | [15] 50100 nM | [8] 398000 nM

Nc1nc(OCc2ccccc2)c2[nH]cnc2n1
inactive: [11] | [2] | [3] | [4] | [5] | [14] | [12] | [13] | [6] | [7] | [17] | [8] | [9]

CCCOc1ccc2nc(NC(=O)OC)[nH]c2c1
inactive: [2] | [14] | [9]
active: [11] 928 nM | [1] 1170 nM | [3] 2080 nM | [5] 1650 nM | [13] 827 nM
